Screening results as filed in PubChem.
Nrf2 activator – activates Nrf2 signaling; AREc32 ARE-luciferase reporter (MCF7-derived line), luminescence, 24 h; Potency, µM (series often up to 46.1 µM), without a hit: at the top dose activation, usual class: activators; 410,000 compounds, 0.31% hits; further: % of control where 0% means no effect; nearly all actives have a fitted effect of over 65% in size
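Nrf2 activation is followed as ARE-luciferase induction in the AREc32 line after one day of compound treatment; luminescence is read with Steady-Glo.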
ATXN2 expr inh – ATXN2 expression inhibition | 360,000 compounds, 0.72% hits | Potency, µM (doses to about 57 µM), for inactives: top-dose activity change, negative = inhibition, most hits filed as inhibitors | HEK-293 ATXN2-luciferase reporter, luminescence, 24 h; further: on the % scale 0 is the no-effect control and ±100 the full control effect; nearly all actives have a fitted effect of over 55% in size
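ATXN2-luciferase reporter cells (luciferase flanked by upstream and downstream ATXN2 gene portions) were treated 24 h at 37 °C with compounds at up to 57 uM. SteadyGlo luminescence gave expression; GF-AFC fluorescence gave viability.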
A549 viability – kills or reduces viability of A549 cells in Nrf2 counter-screen. Potency, µM (top dose mostly 46 µM), inactives show at the highest dose activity change, negative = cytotoxicity, most hits filed as inhibitors. 390,000 compounds, 0.16% hits. AID 504648. A549 ARE-Fluc cells, CellTiter-Fluor viability, 18-24 h; further: on the % scale 0 is the no-effect control and ±100 the full control effect
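A549 ARE-Fluc cells in 5% FBS OPTI-MEM, 5000 cells/well, rested 2 h then exposed to compounds in concentration-response for 18-24 h at 37 °C. Viability by CellTiter-Fluor fluorescence (Ex 405/Em 525) after 30 min; luciferase luminescence (BugLite, 15 min, RT) read afterwards.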
S2 tox – viability counter-screen for ATXN expression inhibitors; Potency, µM (series often up to 56.7 µM), actives largely listed as cytotoxic; 400,000 compounds, 0.49% hits; S2 cells (HEK-293 line with an ATXN2-luciferase reporter) viability, CellTiter-Fluor protease fluorescence, 24 h; AID 651635; further: nearly all actives have a fitted effect of over 40% in size
Nrf2 inh – inhibitors of Nrf2 signaling | 360,000 compounds, 2.1% hits | Potency, µM (doses to about 46 µM), without a hit: top-dose activity change, negative = inhibition, most hits filed as inhibitors | A549 ARE-Fluc reporter, luciferase luminescence, 18-24 h; further: on the % scale 0 is the no-effect control and ±100 the full control effect; nearly all actives have a fitted effect of over 60% in size
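A549 ARE_Fluc cells, 5000/well, 5% FBS OPTI-MEM; compounds in dose-response, 18-24 h at 37 °C/5% CO2; CellTiter-Fluor viability read (Ex 405/Em 525), then BugLite luciferase luminescence = Nrf2 activity.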
* marks the source's active call; other numbers are inactive results; i = inactive; ? = inconclusive; / = no result shown. An excerpt weighted towards active compounds, which were near 2.9% of everything screened. The call rests on the fitted dose curve; in most records, active means well fitted curve in the direction sought with a large enough effect; inconclusive means small, poorly fitted or top-dose-only effect, or another doubt; inactive means no such curve, though single readings can be large; an effect the other way counts as inactive or inconclusive. Potency means the concentration at half of the fitted maximal effect.

SMILES | Nrf2 activator | ATXN2 expr inh | A549 viability | S2 tox | Nrf2 inh
O=C(Nc1ccc(Br)cc1)c1cccc(S(=O)(=O)Nc2ccccn2)c1 | 1% | -17% | ? | i | 13µM*
Cc1oc(-c2ccccc2NC(=O)C2CCCO2)nc1CNC(=O)c1[nH]c2c(C)ccc(C)c2c1C (configuration not stated) | / | / | / | i | /
CN(C)c1ccc(C(=S)N2CCN(c3ccc([N+](=O)[O-])cc3)CC2)cc1 | 0% | -5% | -4% | i | ?
CN(CCc1ccccc1)C(=O)c1ccc(NC(=O)Cc2ccc(NC(=O)C3CCCN(C(=O)C4CCC4)C3)cc2)cc1 (configuration not stated) | 6% | -8% | -12% | i | ?
CCCCC/C(C=O)=C\c1ccccc1 | / | 12% | / | i | /
CCC[C@@H]1C[C@@H](C(=O)N[C@@H]([C@H]2O[C@H](SC)[C@H](OP(=O)(O)O)[C@@H](O)[C@H]2O)[C@H](C)Cl)N(C)C1 | / | / | / | i | /
COc1cc(NC(=O)Cn2c(=O)n(C(C)C)c(=O)c3oc4ccccc4c32)cc(OC)c1 | 0% | / | -1% | / | 19%
CN(C)c1ccc(/C=C2\SC(=O)N(CCc3nnc(N)s3)C2=O)cc1 | -2% | 4µM* | -4% | i | -9%
CCCCCOc1ccccc1/C(=C\SC)n1ccnc1 | / | -13% | / | i | /
CC(=O)c1cccc(NC(=O)N2CCCCCC2)c1 | 0% | 8% | -3% | i | 9%
O=C(Cn1c(NCCO)nc2ccccc21)Nc1cccc(S(=O)(=O)N2CCCC2)c1 | 0% | 2% | -3% | i | ?
CC(C)C(C)NC(=O)COc1ccc(Sc2ccc(OCC(=O)NC(C)C(C)C)cc2)cc1 (configuration not stated) | 0% | ? | -14% | ? | 21µM*
O=C(/C=C/c1ccc(Br)o1)NC(c1ccccc1)c1ccccc1 | 5% | 5% | -9% | i | 26µM*
NC(N)=Nc1nc(-c2ccccc2)c2cc(F)ccc2n1 | 4% | ? | ? | 5.6µM* | ?
CCC1CN(CCNC(=O)c2ccccc2-n2cccn2)Cc2cc(OC)ccc2O1 (configuration not stated) | / | / | / | i | /
COc1ccc(NC(=O)/C(Cl)=C(/Cl)S(=O)(=O)Cc2ccccc2)cn1 | ? | 13µM* | ? | 14µM* | /
Cc1ccc(-n2[nH]c(=O)c(-c3ccccn3)c2C)cc1 | -1% | 1.8µM* | -3% | i | ?
CC1CCC(C(C)C)C(OC(=O)Cn2c(-c3ccc(Br)cc3)[n+](C)c3ccccc32)C1 (configuration not stated) | -3% | ? | ? | ? | 21µM*
CSc1ncc(C(=O)Nc2cccc(C)c2C)c(-c2ccccc2)n1 | 0% | -1% | 9% | i | -7%
O=C(NCC(c1cccs1)N1CCOCC1)c1ccccc1NS(=O)(=O)c1cccc([N+](=O)[O-])c1 (configuration not stated) | 3% | / | ? | i | 21µM*
O=C(Nc1cccc(-c2csc(Nc3cccc(C(F)(F)F)c3)n2)c1)c1ccccc1 | -2% | ? | -17% | 25µM* | ?
COc1ccc(-n2cc(-c3ccc4c(c3)OCO4)n(CC(=O)Nc3cccc(C)c3C)c2=O)c(OC)c1 | -1% | 5% | ? | i | 13µM*
CCCCN(CCCNC(=O)c1cc(Nc2ccc(OC)c(OC)c2)nc2ccccc12)c1ccccc1 | 1% | -4% | 12% | i | 6%
Cc1ccc(S(N)(=O)=O)cc1NC(=O)/C=C/c1cccs1 | 13µM* | -10% | -5% | i | /
COc1ccc(OC)c(-c2cc(C(=O)Nc3c(C)nn(Cc4ccccc4)c3C)no2)c1 | 3% | -19% | -15% | i | 15µM*
SMILES | Nrf2 activator | ATXN2 expr inh | A549 viability | S2 tox | Nrf2 inh
COC(=O)[C@@H]1C[C@H](NC(=O)c2ccccn2)CN1Cc1cccc2ccccc12 | / | / | / | i | /
O=C(CN1CCN(c2ccccn2)CC1)Nc1ccc(OCc2ccccc2)cc1 | 2% | -12% | -13% | i | 21µM*
c1ccc(-c2sc3ccccc3c2-c2ccc(OCCN3CCCCC3)cc2)cc1 | 0% | -8% | -1% | i | 1%
COc1ccc(CCNc2ncnc3nc[nH]c23)cc1 | / | / | -1% | / | 15µM*
COc1ccc(-c2ccc(C(C)=O)cc2)cc1[C@H]1[C@@H]2C=CCC[C@@]2(C)C(=O)N1Cc1ccccc1 | 3% | -15% | -14% | i | 21µM*
CN1C(=O)CC(C)(c2ccccc2)C1=O (configuration not stated) | / | 6% | / | i | /
COc1ccnc2c1CCCCC2S(=O)c1nc2ccccc2[nH]1 (configuration not stated) | / | 39% | / | i | /
O=C(CNC(=O)c1ccccc1Br)N/N=C/c1cc(Br)ccc1O | 0% | 10µM* | 5% | i | -24%
O=C(O)c1cc2ccccc2c(N=Nc2cccnc2)c1O | 22% | -34% | ? | ? | 18µM*
Cc1cc(-c2ccc(N=Nc3ccc4c(S(=O)(=O)O)cc(S(=O)(=O)O)c(N)c4c3O)c(C)c2)ccc1N=Nc1ccc2c(S(=O)(=O)O)cc(S(=O)(=O)O)c(N)c2c1O | / | / | / | 13µM* | /
Nc1c(S(=O)(=O)c2cccs2)c2nc3ccccc3nc2n1/N=C/c1cccc(O)c1 | -1% | ? | ? | / | 26µM*
C/C=C(/C(=C/C)c1ccc(OC(C)=O)cc1)c1ccc(OC(C)=O)cc1 | / | -12% | / | i | /
CCOC(=O)C1CCN(c2cc(C)nc3c(-c4ccccc4OC)c(C)nn23)CC1 | 4% | ? | -2% | ? | /
COc1cccc(-c2nn3c(=O)cc(CN4CCN(S(=O)(=O)c5ccc(C)cc5)CC4)nc3s2)c1 | 1% | 10% | 15% | i | /
COc1cccc(NC(=O)CN(C)C(=O)c2cccc(S(=O)(=O)N3CCN(c4ccc(F)cc4)CC3)c2)c1 | 0% | -17% | -18% | i | ?
COc1ccc(-c2cc(C3CCN(c4ccc(C(C)=O)cc4[N+](=O)[O-])CC3)[nH]n2)cc1 | -1% | ? | ? | ? | 16µM*
Cc1cc(C)n2nc(/C(C#N)=C/c3ccccn3)c(C#N)c2n1 | 7.9µM* | ? | -19% | ? | -27%
CCN(CC)S(=O)(=O)c1cccc(C(=O)N/N=C(\C)c2ccc(O)cc2O)c1 | -1% | 2.4µM* | ? | / | 10µM*
O=S1(=O)N[C@H](Cc2ccccc2)COc2cccc(N3CCN(Cc4ccccc4F)CC3)c21 | 4% | ? | / | 18µM* | /
Cc1cc(Cl)ccc1NC(=S)NCCCO | 0% | 8% | 1% | i | 0%
C/C(=N\NC(=S)NC1CCCCC1)c1ccc(OC(F)F)cc1OC(F)F | 5% | -2% | -14% | i | 21µM*
CCOc1ccccc1NC(=O)c1c2c(nc3ccccc13)C(=O)N(C1CCCCC1)C2 | -1% | / | -7% | / | ?
COc1cc(NS(C)(=O)=O)ccc1Nc1c2ccccc2nc2ccccc12 | ? | 0.25µM* | ? | ? | ?
C=CC[n+]1c(-c2ccc(OCC)cc2)csc1NNC(=O)Nc1ccccc1 | 13% | -19% | -6% | i | 15µM*
CC(=O)N1CC(C)Sc2ccc(S(=O)(=O)NCCc3ccc(C)cc3)cc21 (configuration not stated) | 0% | -24% | -11% | i | 7.3µM*
COc1cc(OC)c2c(c1C(CCN1CCCC1)c1ccc(N(C)C)cc1)OC(=O)CC2c1ccc(N(C)C)cc1 (configuration not stated) | / | / | -24% | / | -12%
